# Experimental data published in PubChem BioAssay.
# Calls of active or inactive are those of the source. Cut-off read from the data, not from the text of the source, unless noted: active = inhibition above about 80%; inactive = the rest.
# Columns and labels:
# [1] = tested on: Hepatitis C virus NS3 helicase; assay: blockers of NS3h binding to ssDNA – biochemical, fluorescence polarization, LOPAC1280 library, primary screen (AID 687035; in the data active = inhibition above about 37%); conditions: Purified HCV NS3 helicase, Cy5-dT15 ssDNA binding fluorescence polarization; stronger effect = higher value; concentration not given here
# [2] = compounds altering Cy5-DNA-NS3h complex signal – biochemical, LOPAC1280, artefact control for HCV NS3 helicase inhibitor project (AID 687037; call rule not given here); conditions: Cy5-DNA-NS3h complex fluorescence interference counterscreen
# [3] = blockers of cellular phospholipid synthesis – cell-based, LOPAC library, screen 4, primary screen (AID 1347384; call rule not given here); conditions: animal cells, phospholipid biosynthesis inhibition screen; at 10 µM
# [4] = growth inhibition, single agent or in combination, cell-based, chromothripsis tumors, cisplatin or BGB combos (AID 1671449); conditions: LFS_MB_P medulloblastoma cells;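 note: cells exposed for 96 hours; 0% = vehicle DMSO and 100% = killing by high DMSO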
# [5] = growth inhibition, single agent and combos, cell-based, chromothripsis tumors, cisplatin or BGB combos (AID 1671450); conditions: HDN33 neuroblastoma cells, stronger effect = higher value;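 note: cells exposed to compound for four days; 0% = vehicle DMSO and 100% = cell killing by high DMSO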
# [6] = growth inhibition, single agents and combos, ICB984, cell-based, cisplatin or BGB combos, synergistic combos for chromothripsis tumors (AID 1671451; call rule not given here;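 note: cells exposed for 96 hours before readout; 0% = vehicle DMSO and 100% = killing by high DMSO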); conditions: ICB984 medulloblastoma cells, drug combinations, stronger effect = higher value
# [7] = growth inhibition, single agents and combos, LFS_MB_1R, cell-based, cisplatin or BGB combos, synergistic combos for chromothripsis tumors (AID 1671452); conditions: LFS_MB_1R medulloblastoma cells, stronger effect = higher value;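 note: cells exposed for 96 hours before readout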
# [8] = growth inhibition, single agents and combos, HTB85, cell-based, BGB or cisplatin IC20 combos, synergistic combos for chromothripsis tumors (AID 1671453); conditions: HTB85 osteosarcoma cells, drug combinations, stronger effect = higher value;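 note: cells exposed for 96 hours before readout; 0% = vehicle DMSO and 100% = high DMSO killing control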
# [9] = growth inhibition, single agents and combos, CRL2098, cell-based, BGB or cisplatin IC20 combos, synergistic combos for chromothripsis tumors (AID 1671454); conditions: CRL2098 osteosarcoma cells, drug combinations, stronger effect = higher value;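 note: cells exposed for 96 h before readout; 0% = vehicle DMSO and 100% = killing by high DMSO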
# [10] = growth inhibition, MDA-MB-436, cell-based, BGB or cisplatin combos, synergistic combos for chromothripsis tumors (AID 1671458; call rule not given here;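 note: cells exposed for 96 hours; 0% = vehicle DMSO and 100% = killing by high DMSO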); conditions: MDA-MB-436 breast carcinoma growth inhibition, drug combinations, stronger effect = higher value
# [11] = BT084 cell growth, single and combined drugs, ICGC_MB145, cisplatin and BGB IC40 combos (AID 1671461); conditions: BT084 medulloblastoma cells, drug combinations, stronger effect = higher value;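 note: cells exposed to drugs for 96 hours; 0% = vehicle DMSO and 100% = high DMSO full killing control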
# [12] = RCMB18 cell growth, single agent and combined, cisplatin and BGB IC40 combos (AID 1671462); conditions: RCMB18 medulloblastoma cells, stronger effect = higher value;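 note: cells exposed to compound for four days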
# [13] = CRL1545 cell growth, single agent and combined, cisplatin and BGB IC20 combos (AID 1671464); conditions: CRL1545 osteosarcoma cells, stronger effect = higher value;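 note: cells exposed to compound for 96 hours before readout; 0% = vehicle DMSO and 100% = high DMSO killing control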
# [14] = compounds altering circadian rhythm period length – cell-based, LOPAC library, luminescence reporter (AID 2774; call rule not given here;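 note: values are relative to mean of DMSO wells on each plate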); conditions: circadian reporter cells, at 7 µM, actives lie on both sides
# [15] = at 0.5 µM, stronger effect = higher value
# [16] = measured here: combination with BGB IC20, at 0.005 µM
# [17] = measured here: combination with BGB IC40, at 0.005 µM
# [18] = measured here: combination with BGB IC40, at 0.05 µM
# [19] = measured here: combination with cisplatin, at 0.5 µM, stronger effect = higher value
# [20] = measured here: combination with cisplatin, at 5 µM, stronger effect = higher value
# [21] = measured here: with BGB IC20 combination, at 0.5 µM
# [22] = measured here: with cisplatin IC20 combination, at 0.5 µM
# [23] = measured here: 5 uM single agent, at 5 µM
# [24] = measured here: combination with cisplatin, at 0.5 µM
# [25] = measured here: combination with cisplatin, at 5 µM
# [26] = measured here: with BGB IC20, at 0.5 µM
# [27] = measured here: with BGB IC20, at 5 µM
# [28] = measured here: with cisplatin IC20, at 0.5 µM
# [29] = measured here: with cisplatin IC20, at 5 µM
# [30] = measured here: combination with BGB at IC20, at 0.5 µM
# [31] = measured here: combination with cisplatin at IC20, at 0.5 µM
# [32] = measured here: BGB combination, at 0.5 µM
# [33] = measured here: BGB combination, at 5 µM
# [34] = measured here: cisplatin combination, at 0.5 µM
# [35] = measured here: cisplatin combination, at 5 µM
# [36] = cisplatin combination, at 0.5 µM
# [37] = measured here: BGB IC40 combination 0.05 uM, at 0.05 µM
# [38] = measured here: BGB IC40 combination, at 0.05 µM
compound,measurement,setting,value
O=C(O)CCc1ccc(NCc2cccc(Oc3ccccc3)c2)cc1,inhibition,[1],0% (inactive)
same,fluorescence ratio (interference),[2],1 (inactive)
same,outcome,[3],inactive
O=c1[nH]c(-c2ccc(C(F)(F)F)cc2)nc2c1CSCC2,inhibition,[4]; [15],-18.1% (inactive)
same,inhibition,[4]; [16],0.844%
same,inhibition,[4]; [17],12.4%
same,inhibition,[4]; [18],-21.3%
same,inhibition,[4]; [19],-36.1%
same,inhibition,[4]; [20],-17.2%
same,inhibition,"[5]; BGB combo, at 5 µM",8.65%
same,inhibition,[5]; at 0.5 µM,-7.61% (inactive)
same,inhibition,"[5]; cisplatin combo, at 5 µM",8.16%
same,inhibition,[5]; [21],-5.54%
same,inhibition,[5]; [22],-17.8%
same,inhibition,"[5]; single agent, at 5 µM",38.9%
same,inhibition,"[6]; BGB IC20 combo, at 0.005 µM",-4.67%
same,inhibition,"[6]; BGB IC40 combo, at 0.005 µM",-45.8%
same,inhibition,"[6]; BGB IC40 combo, at 0.05 µM",-11.7%
same,inhibition,[6]; at 0.5 µM,-27.1% (inactive)
same,inhibition,"[6]; cisplatin combo, at 0.05 µM",-15.7%
same,inhibition,"[6]; cisplatin combo, at 0.5 µM",-29.5%
same,inhibition,"[6]; cisplatin combo, at 5 µM",-33.3%
same,inhibition,[6]; [23],-7.99%
same,inhibition,[7]; at 0.5 µM,-9.31% (inactive)
same,inhibition,[7]; [18],-26%
same,inhibition,[7]; [24],-13.9%
same,inhibition,[7]; [25],-59%
same,inhibition,[8]; at 0.5 µM,-23.5% (inactive)
same,inhibition,[8]; [26],-23%
same,inhibition,[8]; [27],-21.9%
same,inhibition,[8]; [28],-30.4%
same,inhibition,[8]; [29],-19.6%
same,inhibition,"[8]; single agent, at 5 µM",3.2%
same,inhibition,[9]; at 0.5 µM,-39.2% (inactive)
same,inhibition,[9]; [30],-20.7%
same,inhibition,[9]; [31],-76.4%
same,inhibition,[10]; at 0.5 µM,-4.6% (inactive)
same,inhibition,[10]; [32],-1.61%
same,inhibition,[10]; [33],-2.42%
same,inhibition,[10]; [34],-18.2%
same,inhibition,[10]; [35],-5.9%
same,inhibition,[11]; at 0.5 µM,-4.59% (inactive)
same,inhibition,[11]; [36],-17.6%
same,inhibition,"[11]; cisplatin combination, at 5 µM",-12.8%
same,inhibition,[11]; [37],7.96%
same,inhibition,"[11]; single agent, at 5 µM",-20.3%
same,inhibition,[12]; at 0.5 µM,-18.1% (inactive)
same,inhibition,"[12]; cisplatin combo, at 5 µM",-47.8%
same,inhibition,[12]; [38],-24.5%
same,inhibition,[12]; [24],-29.6%
same,inhibition,"[12]; single agent, at 5 µM",13.3%
same,inhibition,[13]; at 0.5 µM,-34.9% (inactive)
same,inhibition,[13]; [21],-20.3%
same,inhibition,[13]; [22],-44.5%
same,inhibition,"[13]; single agent, at 0.05 µM",-54.3%
same,inhibition,"[13]; single agent, at 5 µM",-18.2%
CCOC(=O)C1=C(C)NC(=S)NC1c1cccc(O)c1 (stereo not drawn),period change,[14],0.16 h (inactive)
CCc1c2c(nc3ccc(O)cc13)-c1cc3c(c(=O)n1C2)COC(=O)[C@]3(O)CC,inhibition,[4]; [15],-26% (inactive)
same,inhibition,[4]; [16],-6.89%
same,inhibition,[4]; [17],-27.9%
same,inhibition,[4]; [18],-20.9%
same,inhibition,[4]; [19],-58.2%
same,inhibition,[4]; [20],87.9%
same,inhibition,"[5]; BGB combo, at 5 µM",98.3%
same,inhibition,[5]; at 0.5 µM,84.1% (active)
same,inhibition,"[5]; cisplatin combo, at 5 µM",98.4%
same,inhibition,[5]; [21],83%
same,inhibition,[5]; [22],82.2%
same,inhibition,"[5]; single agent, at 5 µM",96.3%
same,inhibition,"[6]; BGB IC20 combo, at 0.005 µM",45.8%
same,inhibition,"[6]; BGB IC40 combo, at 0.005 µM",68.8%
same,inhibition,"[6]; BGB IC40 combo, at 0.05 µM",95.3%
same,inhibition,[6]; at 0.5 µM,-17.9% (inactive)
same,inhibition,"[6]; cisplatin combo, at 0.05 µM",95.2%
same,inhibition,"[6]; cisplatin combo, at 0.5 µM",-11.4%
same,inhibition,"[6]; cisplatin combo, at 5 µM",-28.7%
same,inhibition,[6]; [23],-16.8%
same,inhibition,[7]; at 0.5 µM,74.1% (inactive)
same,inhibition,[7]; [18],-7.58%
same,inhibition,[7]; [24],77.6%
same,inhibition,[7]; [25],86.6%
same,inhibition,[8]; at 0.5 µM,98.3% (active)
same,inhibition,[8]; [26],96.1%
same,inhibition,[8]; [27],98.1%
same,inhibition,[8]; [28],99.1%
same,inhibition,[8]; [29],99.5%
same,inhibition,"[8]; single agent, at 5 µM",99.6%
same,inhibition,[9]; at 0.5 µM,57.3% (inactive)
same,inhibition,[9]; [30],88.7%
same,inhibition,[9]; [31],37.4%
same,inhibition,[10]; at 0.5 µM,72.1% (inactive)
same,inhibition,[10]; [32],67%
same,inhibition,[10]; [33],73.3%
same,inhibition,[10]; [34],71.2%
same,inhibition,[10]; [35],84.4%
same,inhibition,[11]; at 0.5 µM,5.49% (inactive)
same,inhibition,[11]; [36],45.3%
same,inhibition,"[11]; cisplatin combination, at 5 µM",33.9%
same,inhibition,[11]; [37],-2.99%
same,inhibition,"[11]; single agent, at 5 µM",52.7%
same,inhibition,[12]; at 0.5 µM,30.1% (inactive)
same,inhibition,"[12]; cisplatin combo, at 5 µM",67.1%
same,inhibition,[12]; [38],-24.6%
same,inhibition,[12]; [24],61.9%
same,inhibition,"[12]; single agent, at 5 µM",62.2%
same,inhibition,[13]; at 0.5 µM,93.7% (active)
same,inhibition,[13]; [21],98.1%
same,inhibition,[13]; [22],91.2%
same,inhibition,"[13]; single agent, at 0.05 µM",16.8%
same,inhibition,"[13]; single agent, at 5 µM",99.8%
O=c1cc(-c2cccc3c2Sc2ccccc2S3)oc(N2CCOCC2)c1,inhibition,[4]; [15],81.3% (active)
same,inhibition,[4]; [16],-22.8%
same,inhibition,[4]; [17],-15.3%
same,inhibition,[4]; [18],-27.2%
same,inhibition,[4]; [19],108%
same,inhibition,[4]; [20],-58.3%
same,inhibition,"[5]; BGB combo, at 5 µM",-23.9%
same,inhibition,[5]; at 0.5 µM,-20.7% (inactive)
same,inhibition,"[5]; cisplatin combo, at 5 µM",-6.5%
same,inhibition,[5]; [21],-21.1%
same,inhibition,[5]; [22],-8.71%
same,inhibition,"[5]; single agent, at 5 µM",-26.1%
same,inhibition,"[6]; BGB IC20 combo, at 0.005 µM",-0.749%
same,inhibition,"[6]; BGB IC40 combo, at 0.005 µM",-24.9%
same,inhibition,"[6]; BGB IC40 combo, at 0.05 µM",11.6%
same,inhibition,[6]; at 0.5 µM,-26.5% (inactive)
same,inhibition,"[6]; cisplatin combo, at 0.05 µM",9.17%
same,inhibition,"[6]; cisplatin combo, at 0.5 µM",-36.8%
same,inhibition,"[6]; cisplatin combo, at 5 µM",-31.3%
same,inhibition,[6]; [23],-22.7%
same,inhibition,[7]; at 0.5 µM,-10.6% (inactive)
same,inhibition,[7]; [18],-24.7%
same,inhibition,[7]; [24],9.6%
same,inhibition,[7]; [25],-31.9%
same,inhibition,[8]; at 0.5 µM,-13.7% (inactive)
same,inhibition,[8]; [26],-13.9%
same,inhibition,[8]; [27],-31%
same,inhibition,[8]; [28],-8.83%
same,inhibition,[8]; [29],-19.5%
same,inhibition,"[8]; single agent, at 5 µM",-17.7%
same,inhibition,[9]; at 0.5 µM,-29.5% (inactive)
same,inhibition,[9]; [30],-49.7%
same,inhibition,[9]; [31],-36.1%
same,inhibition,[10]; at 0.5 µM,-26.6% (inactive)
same,inhibition,[10]; [32],-22.1%
same,inhibition,[10]; [33],-25.2%
same,inhibition,[10]; [34],-36.1%
same,inhibition,[10]; [35],-24.3%
same,inhibition,[11]; at 0.5 µM,-24.9% (inactive)
same,inhibition,[11]; [36],-8.73%
same,inhibition,"[11]; cisplatin combination, at 5 µM",-21.4%
same,inhibition,[11]; [37],-12.1%
same,inhibition,"[11]; single agent, at 5 µM",-39.1%
same,inhibition,[12]; at 0.5 µM,-11.1% (inactive)
same,inhibition,"[12]; cisplatin combo, at 5 µM",5.15%
same,inhibition,[12]; [38],-26.8%
same,inhibition,[12]; [24],-2.95%
same,inhibition,"[12]; single agent, at 5 µM",-8.05%
same,inhibition,[13]; at 0.5 µM,-32.7% (inactive)
same,inhibition,[13]; [21],-8.28%
same,inhibition,[13]; [22],-48.2%
same,inhibition,"[13]; single agent, at 0.05 µM",-20.3%
same,inhibition,"[13]; single agent, at 5 µM",-31.2%
